From PubChem BioAssay
Activity calls are given as the source filed them. Unless noted, no rule for the calls is given here.

Assays:
[1] = A549 cell viability effects, profiling panel, calcein-AM fluorescence, 48 h, basal (AID 1162); settings: higher = more signal; also: test concentration not given here
[2] = adipocyte viability effects, profiling panel, cell-based, 3T3-L1 adipocytes, calcein-AM fluorescence, 48 h, basal (AID 1163); settings: 3T3-L1 adipocytes viability, higher = more signal; also: test concentration not given here
[3] = HepG2 cell viability effects, profiling panel, calcein-AM fluorescence, 48 h, basal (AID 1164); settings: higher = more signal; also: test concentration not given here
[4] = MM1S cell viability effects, profiling panel, calcein-AM fluorescence, 48 h, basal (AID 1165); settings: higher = more signal;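 also: viability of MM1S multiple myeloma cells under basal unstimulated conditions; test concentration not given here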
[5] = basal RPMI8226 viability, no added stimulus, profiling panel, cell-based, calcein-AM fluorescence, 48 h, PK04 Diversity Set (AID 1166); settings: RPMI8226 myeloma viability, higher = more signal;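 also: cells grown under basal conditions without added stimulus; test concentration not given here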
[6] = basal HepG2 mitochondrial membrane potential changes, profiling panel, cell-based, JC-1 fluorescence, 24 h, 100 nL compound (AID 1167); settings: higher = more signal; also: test concentration not given here
[7] = basal 3T3-L1 adipocyte mitochondrial potential changes, profiling panel, cell-based, JC-1 fluorescence, 3T3-L1 adipocytes, 24 h, 100 nL compound (AID 1168); settings: JC-1 mitochondrial fluorescence, higher = more signal, called active from +8 up or from −8 down; also: test concentration not given here
[8] = basal RPMI8226 mitochondrial membrane potential changes, profiling panel, cell-based, JC-1 fluorescence, 24 h, 100 nL compound (AID 1169); settings: RPMI8226 myeloma, JC-1 mitochondrial potential fluorescence, higher = more signal; also: test concentration not given here
[9] = basal MM1S mitochondrial membrane potential changes, profiling panel, cell-based, JC-1 fluorescence, 24 h, 100 nL compound (AID 1170); settings: higher = more signal; also: test concentration not given here
[10] = A549 lung cancer cell viability effects, profiling panel, resazurin fluorescence, 24 h, PK04 Diversity Set (AID 1171); settings: higher = more signal, called active from +8 up or from −8 down; also: test concentration not given here
[11] = HepG2 liver cancer cell viability effects, profiling panel, resazurin fluorescence, 24 h, PK04 Diversity Set (AID 1172); settings: higher = more signal; also: test concentration not given here
[12] = basal S. cerevisiae growth modulation, no modifier, primary screen, OD600, strain BY4716, 24 h, basal condition (AID 1173); settings: OD600, 24 h, higher = more signal, called active from +8 up or from −8 down
[13] = MM1S myeloma cell viability, profiling panel, resazurin fluorescence, basal, 24 h, PK04 Diversity Set (AID 1174); settings: higher = more signal, called active from +8 up or from −8 down;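 also: MM1S multiple myeloma cell line; test concentration not given here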
[14] = target: Dihydroorotate dehydrogenase (quinone), mitochondrial (Plasmodium falciparum (isolate 3D7)) (UniProt Q08210); assay: PfDHODH enzyme inhibitors, primary screen, biochemical, C-terminal His tag, absorbance 600 nm (AID 1175); settings: DCIP absorbance 600 nm, higher = more signal, called active from +8 up or from −8 down;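 also: recombinant parasite enzyme with a five histidine tag at its C terminus; test concentration not given here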
Chain of Dihydroorotate dehydrogenase (quinone), mitochondrial (Plasmodium falciparum (isolate 3D7)) (Q08210 whole entry, looked up): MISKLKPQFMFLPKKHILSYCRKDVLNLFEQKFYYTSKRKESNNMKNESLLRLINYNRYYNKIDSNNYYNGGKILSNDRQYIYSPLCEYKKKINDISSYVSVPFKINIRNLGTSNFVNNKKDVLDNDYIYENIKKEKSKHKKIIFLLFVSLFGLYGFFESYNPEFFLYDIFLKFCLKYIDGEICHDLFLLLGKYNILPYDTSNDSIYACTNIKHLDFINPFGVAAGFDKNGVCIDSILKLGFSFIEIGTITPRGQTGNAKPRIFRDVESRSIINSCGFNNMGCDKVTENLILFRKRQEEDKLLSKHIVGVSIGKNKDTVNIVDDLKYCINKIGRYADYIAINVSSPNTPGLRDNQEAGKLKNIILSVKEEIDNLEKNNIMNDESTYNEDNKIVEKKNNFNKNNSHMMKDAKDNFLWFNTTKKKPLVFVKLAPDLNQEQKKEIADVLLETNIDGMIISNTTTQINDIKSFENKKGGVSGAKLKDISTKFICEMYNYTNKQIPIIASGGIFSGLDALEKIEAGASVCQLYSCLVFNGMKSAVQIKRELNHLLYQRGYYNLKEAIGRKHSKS

[15] = P. aeruginosa biofilm formation inhibitors, primary screen, strain PAO1, LB-PBS medium, absorbance 600 nm (AID 1176); also: test concentration not given here; settings: P. aeruginosa PAO1 growth/biofilm, A600, 12 h; higher = more signal
[16] = S. cerevisiae RM11-1a growth modifiers, primary screen, strain RM11-1a, OD600, basal, 24 h (AID 1177); settings: OD600, 24 h, higher = more signal, called active from +8 up or from −8 down;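 also: cultures grown under basal conditions with no added stressor; test concentration not given here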
[17] = E. coli acrAB mutant growth effects, primary screen, E. coli filamentation inducers, strain DRC39, OD650, 24 h (AID 1178); settings: higher = more signal, called active from +8 up or from −8 down;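 also: growth measured as culture turbidity by optical density at 650 nm; test concentration not given here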
[18] = E. coli acrAB mutant growth effects, primary screen, E. coli filamentation inducers, strain DRC39, OD650, 48 h (AID 1179);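 also: screen aims at cell division blockers that make cells filament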; settings: E. coli DRC39 delta-acrAB growth, higher = more signal, called active from +8 up or from −8 down
[19] = RPMI8226 myeloma cell viability, profiling panel, resazurin fluorescence, basal, 24 h, PK04 Diversity Set (AID 1180); settings: higher = more signal;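 also: RPMI8826 multiple myeloma cell line at 5000 cells per well; test concentration not given here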
[20] = target: E3 ubiquitin-protein ligase XIAP (Homo sapiens) (UniProt P98170); assay: XIAP binders, primary screen, biophysical, small-molecule microarray, fluorescence 635 nm (AID 1181); settings: small-molecule microarray binding, higher = more signal;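 also: score merges 667 nm emission and signal to noise over triplicate slides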
Chain of E3 ubiquitin-protein ligase XIAP (Homo sapiens) (P98170 whole entry, looked up): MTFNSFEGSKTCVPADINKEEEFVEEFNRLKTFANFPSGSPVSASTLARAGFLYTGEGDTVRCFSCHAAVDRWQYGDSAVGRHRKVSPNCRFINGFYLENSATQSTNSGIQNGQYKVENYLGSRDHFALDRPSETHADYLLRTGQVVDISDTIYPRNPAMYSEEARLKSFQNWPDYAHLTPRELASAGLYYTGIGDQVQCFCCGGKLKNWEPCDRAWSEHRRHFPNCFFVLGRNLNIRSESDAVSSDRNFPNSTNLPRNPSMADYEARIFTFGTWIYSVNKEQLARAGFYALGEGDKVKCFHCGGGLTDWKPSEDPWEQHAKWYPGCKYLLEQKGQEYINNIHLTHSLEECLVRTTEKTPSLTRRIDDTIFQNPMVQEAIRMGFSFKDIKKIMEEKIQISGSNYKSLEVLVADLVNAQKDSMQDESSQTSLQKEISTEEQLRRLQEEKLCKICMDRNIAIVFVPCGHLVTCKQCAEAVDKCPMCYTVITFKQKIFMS

Compound	z-score [1]	z-score [2]	z-score [3]	z-score [4]	z-score [5]	z-score [6]	z-score [7]	z-score [8]	z-score [9]	z-score [10]	z-score [11]	z-score [12]	z-score [13]	composite z-score [14]	z-score [15]	z-score [16]	z-score [17]	z-score [18]	z-score [19]	composite z-score [20]
C=CCOC(=O)[C@H]1[C@@H]2C(=O)O[C@@H](c3ccccc3)[C@@H](c3ccccc3)N2[C@@H](c2ccc(OCCOC(=O)[C@@H]3C[C@@H]4C(=O)N[C@@H](CCCCN(C)C)C(=O)N4[C@@H]3c3ccc(O)cc3)cc2)[C@]12C(=O)Nc1ccccc12	-0.0988	0.887	0.52	-0.305	-0.0297	-2.38	0.0411 (inactive)	-0.473	-0.92	0.23 (inactive)	-2.65	-1.48 (inactive)	0.0862 (inactive)	-1.52 (inactive)	1.07 (inactive)	0.0694 (inactive)	-1.05 (inactive)	-0.628 (inactive)	0.313	-0.0172
CCCC[C@@H]1C[C@H]1[C@@H](NC(=O)c1ccccc1)c1ccc(C(F)(F)F)cc1	-1.46	-0.999	-0.959	0.256	-0.372	0.494	-0.259 (inactive)	0.677	-1.24	-0.0143 (inactive)	1.09	0.628 (inactive)	0.142 (inactive)	0.573 (inactive)	0.479 (inactive)	0.176 (inactive)	0.1 (inactive)	0.155 (inactive)	0.329	-0.369
COC(=O)C(CC#Cc1ccc2c(c1)[C@]1(C(=O)N2)[C@H](C(=O)N2CCN(c3ncccn3)CC2)[C@H]2C(=O)O[C@H](c3ccccc3)[C@H](c3ccccc3)N2[C@@H]1c1ccc(OCCO)cc1)C(=O)OC	-0.0572	-0.609	1.09	0.607	0.363	-0.612	0.895 (inactive)	-0.933	-1.44	-0.178 (inactive)	-0.589	1.78 (inactive)	-1.45 (inactive)	-8.4 (active)	3.59 (inactive)	3.84 (inactive)	0.475 (inactive)	1.05 (inactive)	-0.126	-0.039
Cc1ccccc1C(O)C1C=CC2C(=O)N(C)C(=O)C2N1N(c1ccccc1)c1ccccc1 (stereo not given)	-0.665	-1.41	0.655	-0.967	0.0748	0.02	-0.41 (inactive)	-0.217	-0.41	-0.191 (inactive)	-0.417	0.0882 (inactive)	-0.166 (inactive)	0.0842 (inactive)	0.53 (inactive)	0.591 (inactive)	-0.209 (inactive)	-0.334 (inactive)	-0.0373	0.396
CC=CC(O)C1C=CC2C(=O)N(c3ccccc3)C(=O)C2N1Nc1ccccc1F (stereo not given)	-1.68	-0.161	-0.182	0.807	-1.85	-0.866	-0.961 (inactive)	0.367	-0.254	-0.548 (inactive)	-0.471	-0.383 (inactive)	-0.424 (inactive)	-0.813 (inactive)	1.21 (inactive)	0.503 (inactive)	-0.382 (inactive)	-0.279 (inactive)	-0.788	0.181
C=CCNC(=O)[C@H]1[C@@H]2C(=O)O[C@@H](c3ccccc3)[C@@H](c3ccccc3)N2[C@@H](c2ccc(O)cc2)[C@]12C(=O)N(C(=O)OCCOC)c1ccccc12	-0.335	1.19	-0.513	-1.79	-1.66	-1.67	0.0113 (inactive)	-1.01	0.338	-1.56 (inactive)	-0.757	0.628 (inactive)	-0.331 (inactive)	0.747 (inactive)	0.229 (inactive)	0.931 (inactive)	-0.919 (inactive)	-1.08 (inactive)	0.164	-0.02
CN1C(=O)C2C=CC(C(O)COCc3ccccc3)N(N(c3ccccc3)c3ccccc3)C2C1=O (stereo not given)	1.52	-1.5	0.688	-3.79	-3.67	0.0589	-1.12 (inactive)	-0.974	-1.34	0.419 (inactive)	0.669	-2.9 (inactive)	-0.902 (inactive)	-0.0748 (inactive)	1.04 (inactive)	0.591 (inactive)	0.202 (inactive)	0.0087 (inactive)	-0.861	0.0537
